Holding throughout (test): NCI-60 one-dose screen, 48 h (100 = growth as untreated, 0 = no growth, -100 = all killed)
Holding throughout (conditions): 10 µM unless noted

The subject of assay [1] is DU-145 prostate.
Assay [2] has as its system K-562 leukemia.
Assay [3] relates to MALME-3M melanoma.
In assay [4] the test system is MDA-MB-231 breast.
Assay [5] concerns RXF 393 renal.
The test system of assay [6] is SF-268 CNS.
In assay [7] the test system is SF-295 CNS.
The test system of assay [8] is SF-539 CNS.
In assay [9] the test system is UACC-257 melanoma.
In assay [10] the test system is M14 melanoma.
Assay [11] has as its system HCT-15 colon.
Assay [12] relates to HT29 colon.
Assay [13] concerns SNB-75 CNS.
Assay [14] deals with SNB-19 CNS.
The test system of assay [15] is U251 CNS.
In assay [16] the test system is PC-3 prostate.
The subject of assay [17] is SK-MEL-5 melanoma.
Assay [18] deals with UACC-62 melanoma.
For assay [19], the system named is LOX IMVI melanoma.
For assay [20], the system named is SK-MEL-28 melanoma.

Experimental findings from PubChem BioAssay (NCI) are described below.

Compounds without any hit were thinned out: in the full panel of roughly 83,000, 20% have a hit.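 Negative percent growth values reflect cell death: -40 means 40% of the cells present at the start died, and -100 means all died.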 Values without a mark were called inactive. Calls of active or inactive are those of the source. Rule for the calls: active = growth percent below 10; inactive = the rest.

Take `N#Cc1nc(-c2ccc(Cl)cc2)oc1S(=O)(=O)N1CCN(c2ccc(F)cc2)CC1`: the growth in assay [1] was 97.3%; in assay [2], 24.6%; in assay [3] it was 92.6%; in [4] it was 103%; in assay [5] it was 109%; in assay [6], 97.6%. In addition, the growth is 101% in assay [7]; 98.3% in assay [8]; 94.5% in [9]; 95% in [10]; 54.3% in assay [11]; 88.5% in [12]. Besides, the growth was 94.2% in assay [13]; 96.4% in [14]; 94.6% in [15]; 96.4% in assay [16]; 96% in [17]; 100% in assay [18]. Moreover, the figures for the growth in [19] and in [20] were 29.3% and 104%, respectively.
With `C=CCn1c(C)nc2ccc(Nc3nc(Nc4ccc5nc(C)n(CC=C)c5c4)c4ccccc4n3)cc21`, the growth in assay [1] is -67.6% (active); in assay [2], -43.5% (active); in assay [3], -78.9% (active); in assay [4] it was -78.8% (active); in [5], -80.7% (active); in [6], -32.4% (active). In addition, the growth in assay [7] was -67.5% (active); in assay [8] it was -93.8% (active); in [9], -87.6% (active); in assay [10] it was -88.4% (active); in [11] it was -51.7% (active); in assay [12], -96.7% (active). The growth in assay [13] is -95.2% (active); in [14] it was 30.6%; in assay [15], -94.2% (active); in assay [16], -47.8% (active); in assay [17], -94.2% (active); in assay [18] it was -87% (active). The figures for the growth in [19] and in assay [20] were -88.6% (active) and -96% (active), respectively.
For the compound `NC(=O)c1cc(I)ccc1NC(=O)/C=C/c1ccccc1`, the growth in assay [1] was -7.97% (active); in [2] it was 1.5% (active); in assay [3], 42.7%; in [4], 31.6%; in assay [5], 19.3%; in assay [6] it was 29.9%. Further, the growth in [7] is -18.4% (active); in assay [8], -22% (active); in assay [9], 69.7%; in [10], 19.2%; in [11], 24.5%; in assay [12], 22.1%. For the same compound, the growth in assay [13] was 30.1%; in assay [14], 27.3%; in assay [15], 21.8%; in assay [16] it was 15.4%; in assay [17], 24.5%; in assay [18], 64.9%. For the same compound, the growth in assay [19] was 35.1%; in assay [20], 12%.
In the case of `CN1C(=O)/C(=C\c2c(Cl)cccc2Cl)c2ccccc21`, the growth in assay [1] was 99.6%; in assay [2], 30.7%; in assay [3], 79%; in [4] it was 87.2%; in assay [5] it was 85.1%; in assay [6], 87.2%. For the same compound, the growth is 86.3% in assay [7]; 87.1% in assay [8]; 87.2% in [9]; 75.5% in [10]; 67% in assay [11]; 84.5% in assay [12]. The growth in assay [13] was 61.3%; in [14], 80%; in assay [15], 88.4%; in [16], 95%; in assay [17], 86.5%; in assay [18] it was 71.2%. The growth in assay [19] is 82.5%; in [20] it was 94.4%.
Regarding `O=C1/C(=C/c2ccccc2Br)COc2ccc(O)cc21`, the growth in assay [1] was 69%; in assay [2], 11.9%; in [3], 84%; in [4], 73.9%; in [5], 101%; in assay [6], 86.1%. For the same compound, the growth in assay [7] is 99.1%; in assay [8] it was 80%; in [9], 99.2%; in assay [10] it was 73.3%; in assay [11] it was 40.7%; in [12], 48.8%. For the same compound, the growth in [13] is 89.3%; in assay [14], 75%; in [15], 46.1%; in assay [16], 60.7%; in [17] it was 94.6%; in [18], 66.4%. The growth was 18.8% in assay [19] and 101% in [20].
`C/C(=N\O)c1ccc(Cl)cc1`: the growth in [1] was 121%; in [2], 100%; in assay [3], 137%; in assay [4], 116%; in [5], 141%; in [6] it was 127%. Also, the growth is 118% in assay [7]; 114% in [8]; 89.5% in assay [9]; 114% in [10]; 112% in assay [11]; 108% in [12]. Moreover, the growth in assay [13] is 89.6%; in assay [14], 104%; in assay [15], 103%; in assay [16], 86.3%; in assay [17], 108%; in assay [18], 95%. Further, the growth was 105% in [19] and 122% in assay [20].
For `c1ccc(-c2oc(-c3ccccc3)c(CN3CCCCC3)c2CN2CCCCC2)cc1`, the growth in assay [1] is 57.7%; in [2], 7.49% (active); in assay [3], -12.5% (active); in assay [4], 29.6%; in assay [5], 2.14% (active); in [6] it was 57.9%. Also, the growth in assay [7] was 37.3%; in assay [8], 46.7%; in [9], 15.8%; in [10], 1.67% (active); in [11] it was 19.4%; in assay [12], 10.9%. Also, the growth in assay [13] is 55.6%; in assay [14], 44.5%; in [15] it was 25.2%; in assay [16], 19.6%; in [17], -87% (active); in [18], 37.6%. Moreover, the growth in assay [19] is 22.3%; in assay [20], 10.1%.
For the compound `Nc1n[nH]c2cccc(C#Cc3cccc(C(=O)Nc4cc(C(F)(F)F)cc(C(F)(F)F)c4)c3)c12`, the growth in assay [1] is 91.5%; in assay [2] it was 4.87% (active); in assay [3], 53.4%; in assay [4] it was 51.9%; in [5], 50.5%; in assay [6], 68.8%. Also, the growth was 77.9% in assay [7]; 53.3% in [8]; 71.6% in [9]; 34.1% in assay [10]; 70.4% in assay [11]; 46.4% in [12]. Also, the growth in assay [13] is 91.5%; in assay [14], 105%; in assay [15] it was 84%; in [16], 33%; in assay [17] it was 73%; in assay [18], 50%. Besides, the growth in assay [19] was 41.2%; in assay [20], 62.1%.
On to `Cc1cccc(CNc2c3ccccc3nc3ccccc23)c1`, for which the growth was 33.9% in [1]; 1.88% (active) in assay [2]; 14.1% in [3]; 38.7% in assay [4]; -1.71% (active) in [5]; 52% in [6]. Besides, the growth in [7] is 25.3%; in assay [8], 11.7%; in assay [9] it was 36.2%; in assay [10] it was 22.8%; in [11] it was 15.9%; in assay [12] it was 5.15% (active). Besides, the growth in [13] is 37%; in assay [14], 29.7%; in [15], 23.7%; in assay [16] it was 24.9%; in assay [17] it was 19.8%; in [18] it was 42.8%. Moreover, the values for the growth in assay [19] and in assay [20] were 6.25% (active) and 58.8%, respectively.
`CC(=O)N1N=C(c2ccc(Nc3nc(Nc4ccccc4)nc(Nc4ccccc4)n3)cc2)CC1c1cccc([N+](=O)[O-])c1` (stereo not given): the growth was 102% in [1]; 80.8% in [2]; 136% in assay [3]; 73.7% in [4]; -0.925% (active) in assay [5]; 109% in assay [6]. Moreover, the growth in [7] is 104%; in assay [8], 89.8%; in assay [9], 92.3%; in assay [10], 94.8%; in assay [11] it was 110%; in assay [12], 100%. The growth in assay [13] is 79.7%; in assay [14] it was 86.1%; in [15], 97.7%; in assay [16], 80.6%; in assay [17] it was 87.4%; in assay [18], 84%. Moreover, the results for the growth in assay [19] and in [20] were 86.9% and 115%, respectively.
Consider `COC(=O)CC[C@H](C)[C@H]1CC[C@H]2[C@@H]3CC[C@@H]4CC5(CC[C@]4(C)[C@H]3CC(=O)[C@]12C)Nc1ccccc1NC5=NC(C)(C)C` (stereo not given in full), for which the growth in assay [1] was 90.2%; in [2], 42.2%; in assay [3], 109%; in assay [4], 86.7%; in assay [5], 84.7%; in [6], 84.1%. Moreover, the growth was 84% in assay [7]; 90.8% in assay [8]; 77.2% in [9]; 84.9% in [10]; 51.4% in assay [11]; 69.8% in [12]. In addition, the growth in [13] is 71.1%; in [14], 81.5%; in assay [15] it was 48.3%; in assay [16], 56.5%; in [17], 77.5%; in assay [18] it was 57.9%. The growth in assay [19] is 47.4%; in [20], 89.2%.
For the compound `c1csc(-c2ccc(CNc3c4ccccc4nc4ccccc34)cc2)c1`, the growth is 61.7% in assay [1]; -39.9% (active) in [2]; -82% (active) in assay [3]; 38.3% in assay [4]; -14.3% (active) in [5]; 62.9% in assay [6]. The growth was 15.8% in assay [7]; 12.5% in assay [8]; -37.4% (active) in assay [9]; -74.4% (active) in assay [10]; -66.2% (active) in assay [11]; -46.8% (active) in [12]. In addition, the growth in assay [13] is 36.1%; in assay [14] it was 46.2%; in assay [15] it was -72.7% (active); in [16] it was 24%; in [17] it was -90.7% (active); in assay [18], 64.5%. Besides, the growth in [19] is -90.7% (active); in assay [20], -86% (active).
As for `Nc1c(C(=O)Nc2ccncc2)sc2nc3c(cc12)C(O)CCC3` (stereo not given), the growth was 96.8% in assay [1]; 88.7% in [2]; 118% in assay [3]; 96.8% in [4]; 107% in [5]; 95.1% in assay [6]. The growth in assay [7] was 106%; in assay [8] it was 96.2%; in assay [9], 96.3%; in assay [10], 114%; in [11], 86.3%; in assay [12], 85.4%. Also, the growth in assay [13] is 105%; in assay [14] it was 95.4%; in assay [15], 91.6%; in [16], 94.6%; in assay [17] it was 92.4%; in [18] it was 80%. For the same compound, the growth in assay [19] is 105%; in assay [20] it was 85.5%.
Take `CCOC(=O)c1c2c(n3cccc(F)c13)C(=O)c1ncccc1C2=O`: the growth in assay [1] was 3.34% (active); in assay [2] it was 9.2% (active); in assay [3], 25.6%; in [4] it was 38.2%; in assay [5] it was 1.36% (active); in assay [6], 20.9%. The growth is 3.24% (active) in assay [7]; -9.12% (active) in assay [8]; 12.7% in assay [9]; -33.1% (active) in [10]; 12.7% in [11]; 8.73% (active) in assay [12]. Also, the growth in assay [13] was 28.7%; in assay [14], 11.3%; in assay [15] it was -35.5% (active); in [16], 13.7%; in assay [17], -23% (active); in assay [18] it was -33.4% (active). The growth in assay [19] is -20.9% (active); in assay [20] it was 37.4%.
